Structures are written as SMILES. Calls of active or inactive are those of the source.

Experiment [1] in a line: binders of probe aFSTL3 on microarray, primary screen, stem cell growth factor project, biochemical, small-molecule microarray, fluorescence 635/667 (AID 1064).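 Note: measures binding of the biotinylated anti-FSTL3 antibody to printed compounds.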 Conditions: higher = more signal.
Experiment [2] can be described thus: binders from COS7 lysate, DM2A8 probe, primary screen, torsin A project, cell lysate, small-molecule microarray, fluorescence 635/667 (AID 1065). Conditions: higher = more signal, COS7 lysate expressing mutant human TOR1A.
Experiment [3] in a line: binders of probe aFGF2 on microarray, primary screen, stem cell growth factor project, biochemical, small-molecule microarray, fluorescence 635/667 (AID 1067).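 Note: measures binding of biotinylated aFGF2 protein to printed compounds on slides; z-score merges feature fluorescence and signal-to-noise across triplicate slides.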 Conditions: higher = more signal.
The nature of experiment [4]: binders of probe aFGF10 on microarray, primary screen, stem cell growth factor project, biochemical, small-molecule microarray, fluorescence 635/667 (AID 1071).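 Note: score merges 667 nm spot intensity and signal to noise from triplicate slides.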 Conditions: higher = more signal.
For experiment [5], the target named is Neurogenic locus notch homolog protein 2 (Homo sapiens) (UniProt Q04721). As to the kind of experiment: Notch2 binders on small-molecule microarrays, primary screen, biochemical, small-molecule microarray, 635 nm fluorescence, stem cell growth factors (AID 1073). Conditions: Notch2 binding, higher = more signal.
For experiment [6], the target named is Pro-neuregulin-1, membrane-bound isoform (Homo sapiens) (UniProt Q02297). The experiment is described as follows: NRG1 binders on small-molecule microarrays, primary screen, psychiatric disease protein project, biochemical, small-molecule microarray, fluorescence 635/667 (AID 1075).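 Note: score combines 667 nm spot fluorescence with signal to noise.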 Conditions: NRG1 binding, 635 nm fluorescence, higher = more signal.
In experiment [7] the test system is Neuregulin-1 EGF-like domain. The experiment is described as follows: binders of neuregulin-1 EGF-like domain, primary screen, biochemical, small-molecule microarray, 635 nm fluorescence (AID 1081).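 Note: binding of the protein to compounds printed on small-molecule microarray slides.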 Conditions: small-molecule microarray binding, higher = more signal.
Experiment [8] is described as follows: FRG1 promoter luciferase signal modulators, primary screen, FRG1 inhibition for FSHD, cell-based, C2C12 myotubes, firefly/Renilla luciferase, luminescence (AID 1084). Conditions: higher = more signal, called active from +8 up or from −8 down.
Experiment [9] in a line: binders of probe aFST on microarray, primary screen, stem cell growth factor project, biochemical, small-molecule microarray, fluorescence 635/667 (AID 1086).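 Note: score merges 667 nm fluorescence with signal-to-noise of each printed compound spot.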 Conditions: higher = more signal.
A short description of experiment [10]: binders of probe aHhip on microarray, primary screen, stem cell growth factor project, biochemical, small-molecule microarray, fluorescence 635/667 (AID 1087).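 Note: score merges spot fluorescence at 667nm with spot signal to noise ratio.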 Conditions: higher = more signal.
In experiment [11] the test system is PRMT1 (protein arginine N-methyltransferase 1). As to the kind of experiment: PRMT1 binders on small-molecule microarrays, primary screen, biochemical, small-molecule microarray, 635 nm fluorescence (AID 1088).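 Note: binding of Prmt1 protein to compounds spotted on small-molecule microarray slides.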 Conditions: small-molecule microarray binding, higher = more signal.
The nature of experiment [12]: yeast growth modulation, basal conditions, primary screen, YJM789 clinical isolate, OD600, 24 h (AID 1089).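 Note: growth of clinical yeast isolate S. cerevisiae YJM 789 seeded 1000 cells per well; test concentration not given here.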 Conditions: S. cerevisiae YJM789 growth, higher = more signal, called active from +8 up or from −8 down.
The nature of experiment [13]: fission yeast growth modulation, primary screen, strain 972, OD600, 24 h, no modulator (AID 1090).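 Note: basal condition with compound alone and no growth modifier present; test concentration not given here.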 Conditions: S. pombe 972 growth, higher = more signal, called active from +8 up or from −8 down.
Experiment [14] in a line: S. cerevisiae growth modulation with rapamycin, primary screen, strain BY4716, OD600, 96 h (AID 1091). Note: test concentration not given here. Conditions: higher = more signal, called active from +8 up or from −8 down.
Experiment [15] has as its target Torsin-1A-interacting protein 2 (Homo sapiens) (UniProt Q8NFQ8). As to the kind of experiment: LULL1 binders on small-molecule microarray, primary screen, cell lysate, human LULL1 lysate, 635/667 nm fluorescence (AID 1092).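 Note: probe is lysate of COS7 cells overexpressing human LULL1; score merges per-feature 667 nm fluorescence with signal-to-noise.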 Conditions: hLULL1 lysate binding, 635 nm fluorescence, higher = more signal.
Experiment [16] can be described thus: E. coli growth modulation, two-sided OD650, primary screen, E. coli filamentation project, strain DRC41, 24 h (AID 1093).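 Note: MC1000 strain lacking acrAB efflux and sulA so SOS filamentation is blocked; test concentration not given here.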 Conditions: OD650, 24 h, higher = more signal, called active from +8 up or from −8 down.
Experiment [17] is described as follows: small-molecule microarray binders of probe aLefty2, primary screen, biochemical, biotinylated probe, 635/667 nm fluorescence (AID 1094).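 Note: score merges spot fluorescence near 667 nm with spot signal-to-noise ratio.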 Conditions: higher = more signal.
Experiment [18] relates to Noggin (protein binding on small-molecule microarray). As to the kind of experiment: Noggin binders on small-molecule microarray, primary screen, biochemical, 635/667 nm fluorescence (AID 1095).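 Note: score merges 667 nm feature fluorescence with signal to noise over triplicate slides.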 Conditions: 635 nm fluorescence, higher = more signal.
For experiment [19], the target named is Neurogenic locus notch homolog protein 3 (Homo sapiens) (UniProt Q9UM47). The experiment is described as follows: NOTCH3 binders on small-molecule microarray, primary screen, biochemical, 635/667 nm fluorescence (AID 1096). Conditions: NOTCH3 binding, 635 nm fluorescence, higher = more signal.
Experiment [20] in a line: small-molecule microarray binders of probe aEGFR, primary screen, biochemical, biotinylated probe, 635/667 nm fluorescence (AID 1097).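 Note: probe is a biotinylated anti-EGFR antibody binding compounds printed on slides; score combines fluorescence near 667 nm and signal to noise of each spot.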 Conditions: higher = more signal.

Neurogenic locus notch homolog protein 2 (Homo sapiens), sequence (Q04721 whole entry, looked up, canonical isoform): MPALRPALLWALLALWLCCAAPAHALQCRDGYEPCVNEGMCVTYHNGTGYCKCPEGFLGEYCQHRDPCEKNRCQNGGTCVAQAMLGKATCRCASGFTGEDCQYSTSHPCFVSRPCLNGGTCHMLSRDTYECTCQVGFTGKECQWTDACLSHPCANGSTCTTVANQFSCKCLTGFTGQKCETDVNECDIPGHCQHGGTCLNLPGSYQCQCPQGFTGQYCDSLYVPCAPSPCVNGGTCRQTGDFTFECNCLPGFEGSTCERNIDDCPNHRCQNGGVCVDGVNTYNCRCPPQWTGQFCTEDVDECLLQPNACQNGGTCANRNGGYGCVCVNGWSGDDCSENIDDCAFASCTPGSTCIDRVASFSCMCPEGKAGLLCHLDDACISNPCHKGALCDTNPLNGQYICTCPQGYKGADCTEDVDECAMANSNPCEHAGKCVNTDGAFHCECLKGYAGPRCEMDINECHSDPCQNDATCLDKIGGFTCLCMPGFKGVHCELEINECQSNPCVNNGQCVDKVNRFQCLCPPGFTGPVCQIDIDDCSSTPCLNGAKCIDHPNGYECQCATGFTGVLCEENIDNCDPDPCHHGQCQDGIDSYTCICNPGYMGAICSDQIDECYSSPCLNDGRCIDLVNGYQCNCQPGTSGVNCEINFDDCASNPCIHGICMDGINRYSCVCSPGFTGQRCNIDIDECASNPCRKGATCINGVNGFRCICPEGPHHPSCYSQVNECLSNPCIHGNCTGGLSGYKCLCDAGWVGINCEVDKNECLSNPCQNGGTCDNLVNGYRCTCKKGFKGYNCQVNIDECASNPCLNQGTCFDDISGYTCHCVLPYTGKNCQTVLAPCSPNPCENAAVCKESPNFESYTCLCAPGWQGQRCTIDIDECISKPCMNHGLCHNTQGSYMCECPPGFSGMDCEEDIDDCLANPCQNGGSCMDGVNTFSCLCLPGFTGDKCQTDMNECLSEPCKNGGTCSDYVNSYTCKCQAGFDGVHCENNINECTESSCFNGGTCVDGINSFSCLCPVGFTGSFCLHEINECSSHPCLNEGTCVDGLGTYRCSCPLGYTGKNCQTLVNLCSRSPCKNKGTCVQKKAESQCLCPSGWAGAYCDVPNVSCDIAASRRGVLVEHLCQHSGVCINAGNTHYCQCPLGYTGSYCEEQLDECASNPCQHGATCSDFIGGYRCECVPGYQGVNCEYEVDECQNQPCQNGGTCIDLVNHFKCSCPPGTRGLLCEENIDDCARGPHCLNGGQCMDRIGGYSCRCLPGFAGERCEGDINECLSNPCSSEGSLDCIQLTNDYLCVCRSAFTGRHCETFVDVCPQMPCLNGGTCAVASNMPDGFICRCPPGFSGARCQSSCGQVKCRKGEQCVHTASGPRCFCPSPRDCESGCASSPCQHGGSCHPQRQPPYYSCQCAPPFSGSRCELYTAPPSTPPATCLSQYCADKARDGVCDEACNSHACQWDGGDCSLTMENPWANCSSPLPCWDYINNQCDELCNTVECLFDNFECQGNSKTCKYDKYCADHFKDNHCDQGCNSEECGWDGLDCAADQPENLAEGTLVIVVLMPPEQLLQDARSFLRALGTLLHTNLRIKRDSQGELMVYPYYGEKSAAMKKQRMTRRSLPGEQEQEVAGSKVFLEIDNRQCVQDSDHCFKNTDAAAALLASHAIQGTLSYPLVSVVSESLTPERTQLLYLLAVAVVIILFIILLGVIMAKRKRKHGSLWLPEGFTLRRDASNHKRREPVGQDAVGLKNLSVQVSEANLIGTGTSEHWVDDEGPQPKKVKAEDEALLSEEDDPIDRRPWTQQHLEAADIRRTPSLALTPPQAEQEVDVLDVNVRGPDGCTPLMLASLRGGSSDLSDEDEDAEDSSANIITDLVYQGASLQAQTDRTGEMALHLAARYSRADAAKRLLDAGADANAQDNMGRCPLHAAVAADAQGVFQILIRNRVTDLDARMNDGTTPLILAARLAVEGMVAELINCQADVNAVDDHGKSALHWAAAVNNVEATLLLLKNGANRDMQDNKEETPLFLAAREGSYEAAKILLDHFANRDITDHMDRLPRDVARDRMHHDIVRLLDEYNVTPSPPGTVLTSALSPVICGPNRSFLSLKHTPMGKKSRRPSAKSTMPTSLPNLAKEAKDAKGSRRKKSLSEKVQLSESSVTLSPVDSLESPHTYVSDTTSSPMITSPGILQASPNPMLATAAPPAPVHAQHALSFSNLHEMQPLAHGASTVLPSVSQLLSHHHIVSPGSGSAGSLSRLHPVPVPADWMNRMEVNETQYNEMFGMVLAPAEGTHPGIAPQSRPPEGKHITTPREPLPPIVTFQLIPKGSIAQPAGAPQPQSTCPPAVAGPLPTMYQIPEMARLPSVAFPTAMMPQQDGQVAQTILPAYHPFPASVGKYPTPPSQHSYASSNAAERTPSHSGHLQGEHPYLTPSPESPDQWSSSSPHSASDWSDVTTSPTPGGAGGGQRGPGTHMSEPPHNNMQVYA
Torsin-1A-interacting protein 2 (Homo sapiens), sequence (Q8NFQ8 whole entry, looked up): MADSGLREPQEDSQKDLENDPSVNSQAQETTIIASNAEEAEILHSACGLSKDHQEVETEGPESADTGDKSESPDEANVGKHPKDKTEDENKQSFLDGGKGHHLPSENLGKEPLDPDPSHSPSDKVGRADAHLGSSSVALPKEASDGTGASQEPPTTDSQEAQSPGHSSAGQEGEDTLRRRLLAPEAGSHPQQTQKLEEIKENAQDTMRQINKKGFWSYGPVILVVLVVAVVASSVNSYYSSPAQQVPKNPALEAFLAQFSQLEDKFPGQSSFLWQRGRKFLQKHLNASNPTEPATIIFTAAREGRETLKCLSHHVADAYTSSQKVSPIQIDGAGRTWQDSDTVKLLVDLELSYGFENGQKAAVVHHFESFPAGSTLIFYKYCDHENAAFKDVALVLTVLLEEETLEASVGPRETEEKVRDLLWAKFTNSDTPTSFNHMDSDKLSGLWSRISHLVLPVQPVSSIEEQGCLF
Pro-neuregulin-1, membrane-bound isoform (Homo sapiens), sequence (Q02297 whole entry, looked up, the tested form may be a part, canonical isoform): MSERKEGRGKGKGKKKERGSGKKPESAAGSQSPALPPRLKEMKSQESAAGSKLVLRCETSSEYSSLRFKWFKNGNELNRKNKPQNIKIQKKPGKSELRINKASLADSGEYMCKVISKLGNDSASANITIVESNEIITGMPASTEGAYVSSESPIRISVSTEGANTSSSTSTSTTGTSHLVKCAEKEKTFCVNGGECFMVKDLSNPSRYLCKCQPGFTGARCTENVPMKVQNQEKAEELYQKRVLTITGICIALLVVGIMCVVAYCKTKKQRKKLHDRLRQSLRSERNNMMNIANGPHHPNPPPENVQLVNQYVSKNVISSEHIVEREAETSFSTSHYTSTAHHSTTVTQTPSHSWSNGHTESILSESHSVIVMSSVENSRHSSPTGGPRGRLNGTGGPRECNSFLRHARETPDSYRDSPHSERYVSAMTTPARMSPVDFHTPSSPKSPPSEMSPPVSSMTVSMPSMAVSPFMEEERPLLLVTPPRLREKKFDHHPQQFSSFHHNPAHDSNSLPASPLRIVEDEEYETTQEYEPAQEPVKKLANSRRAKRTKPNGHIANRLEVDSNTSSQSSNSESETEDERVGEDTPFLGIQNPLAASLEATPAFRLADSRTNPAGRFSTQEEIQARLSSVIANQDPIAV

Consider `COCCOC(=O)N1C(=O)[C@@]2(c3ccccc31)[C@H](c1ccccc1OCCO)N1[C@H](c3ccccc3)[C@H](c3ccccc3)OC(=O)[C@H]1[C@@H]2C(=O)N1CCc2cc(OC)c(OC)cc2C1`, for which the composite z-score in experiment [1] was 0.184; in [2] it was 0.124; in experiment [3] it was 0.071; in experiment [4], 0.336; in experiment [5], 0.403; in [6] it was 0.982. Moreover, the composite z-score in experiment [7] worked out at 1.25; in experiment [9] it was 0.356; in experiment [10], 0.28; in experiment [11], 1.52; in experiment [15] it was 2.01; in experiment [17], 0.0706. The composite z-score in [18] was 1.34; in experiment [19], 1.04; in [20], 0.0556. Moreover, the z-score was -1.61 (inactive) in experiment [8]; 2.11 (inactive) in experiment [12]; 1.99 (inactive) in [13]; 6.86 (inactive) in [14]; 0.344 (inactive) in experiment [16].

For the molecule `CCCCC(=C=CC[C@H](O)c1ccccc1OCCO)C[C@H](O)c1ccccn1`, the composite z-score was -0.0078 in experiment [1]; 1.07 in [2]; -0.116 in experiment [3]; -0.0673 in experiment [4]; -0.285 in [5]; 0.466 in [6]. The composite z-score in experiment [7] is 0.376; in experiment [9], 0.0552; in experiment [10] it was -0.456; in [11], 1.13; in [15], 0.0266; in [17] it was -0.0699. Also, the values for the composite z-score in experiment [18], in [19] and in [20] were 0.939, 0.0956 and -0.179, respectively. Moreover, the z-score in [8] is -1.38 (inactive); in [12], 0.27 (inactive); in experiment [13], -0.132 (inactive); in experiment [14] it was 0.0422 (inactive); in experiment [16] it was 1.3 (inactive).

Regarding `CCOC(=O)C[C@H]1[C@H](OC(=O)c2ccc(C(=O)c3ccccc3)cc2)[C@@H](NC(=O)C2CCCCC2)c2cc(OCCCO)ccc2N1C(=O)Cc1ccc(OC)cc1`, the composite z-score came to 0.644 in experiment [1]; 0.673 in experiment [2]; 0.0007 in experiment [3]; 0.348 in [4]; 0.376 in [5]; 0.556 in [6]. Moreover, the composite z-score in [7] came to 0.207; in experiment [9], 0.757; in experiment [10] it was 0.295; in experiment [11], 0.623; in [15] it was 0.603; in [17] it was 0.0044. The composite z-score in experiment [18] was 0.544; in [19] it was 0.88; in [20], 0.0408. Further, the z-score was -1.01 (inactive) in experiment [8]; -0.989 (inactive) in experiment [12]; 0.0425 (inactive) in experiment [13]; -0.0492 (inactive) in experiment [14]; 0.332 (inactive) in [16].

For `O=C(N1CCOCC1)[C@@]1(CCS(=O)(=O)c2ccccc2)COC(c2ccc(OCCCO)cc2)=N1`, the composite z-score in experiment [1] was 0.229; in [2] it was 0.281; in experiment [3] it was -0.0348; in experiment [4], 0.797; in experiment [5] it was -0.194; in experiment [6] it was 0.929. In addition, the composite z-score in experiment [7] is 0.942; in [9], 0.54; in experiment [10], 0.041; in experiment [11], 0.988; in [15], 3.18; in experiment [17], -0.139. In addition, the figures for the composite z-score in experiment [18], in experiment [19] and in [20] were 0.0307, 0.0961 and -0.174, respectively. Also, the z-score is -1.85 (inactive) in experiment [8]; 0.0962 (inactive) in experiment [12]; 0.365 (inactive) in [13]; -0.408 (inactive) in experiment [14]; 1.01 (inactive) in experiment [16].

Consider `CC1=C2[C@@H](CCc3ccccc3)OB(O)C[C@@H]2[C@@H]2C(=O)C=CC(=O)[C@@H]2C1`, for which the composite z-score in experiment [1] was -0.741; in [2], 0.654; in [3], -0.0887; in experiment [4], 1.13; in experiment [5], 1.38; in experiment [6], 0.51. The composite z-score in [7] was 0.976; in experiment [9], 0.32; in experiment [10], -0.16; in [11], 1.31; in experiment [15], 0.775; in experiment [17] it was 0.0037. Further, the composite z-score in experiment [18] was found to be 0.642; in [19] it was 1.1; in experiment [20], 0.0484. The z-score in experiment [8] is -1.57 (inactive); in experiment [12], -0.689 (inactive); in experiment [13], -15.6 (active); in experiment [14] it was -0.679 (inactive); in experiment [16] it was -0.315 (inactive).
